# KCNQ2 block – blocks the rat KCNQ2 potassium channel; O88943; CHO-K1 KCNQ2, FluxOR thallium flux, 20 min; stronger effect = lower value; B-score at 10 µM; 1.1% of 310,000 active; AID 2156;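 active = fluorescence ratio B-score at most minus 3 library SDs, with starting brightness B-score within 2 library SDs, cut at about -5.5 in these data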
# Target sequence (O88943 whole entry, looked up): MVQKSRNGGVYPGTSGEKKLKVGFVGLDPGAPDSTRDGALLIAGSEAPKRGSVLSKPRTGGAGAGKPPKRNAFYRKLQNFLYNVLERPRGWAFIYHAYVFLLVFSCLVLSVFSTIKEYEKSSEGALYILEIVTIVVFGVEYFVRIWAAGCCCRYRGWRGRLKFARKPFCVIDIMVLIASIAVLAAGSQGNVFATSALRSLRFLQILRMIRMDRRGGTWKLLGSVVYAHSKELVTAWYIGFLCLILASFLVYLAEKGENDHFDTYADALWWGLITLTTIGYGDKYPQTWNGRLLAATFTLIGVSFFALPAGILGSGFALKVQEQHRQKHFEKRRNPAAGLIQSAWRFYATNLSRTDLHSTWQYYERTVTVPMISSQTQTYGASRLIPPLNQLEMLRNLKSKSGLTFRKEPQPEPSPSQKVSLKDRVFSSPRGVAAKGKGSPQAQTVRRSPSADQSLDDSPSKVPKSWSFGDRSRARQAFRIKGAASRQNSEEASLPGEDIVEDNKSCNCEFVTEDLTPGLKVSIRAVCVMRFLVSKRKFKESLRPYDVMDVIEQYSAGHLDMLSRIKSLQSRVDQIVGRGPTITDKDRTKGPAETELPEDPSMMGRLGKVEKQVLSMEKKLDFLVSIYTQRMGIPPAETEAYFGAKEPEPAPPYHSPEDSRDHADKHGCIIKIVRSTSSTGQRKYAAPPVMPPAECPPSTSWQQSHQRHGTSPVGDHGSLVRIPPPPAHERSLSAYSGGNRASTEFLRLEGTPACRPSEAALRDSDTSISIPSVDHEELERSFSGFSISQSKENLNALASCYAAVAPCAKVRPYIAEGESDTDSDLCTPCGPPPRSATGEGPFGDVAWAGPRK
# KCNQ2 pot – potentiators of rat KCNQ2 potassium channel; B-score at 10 µM; O88943; CHO-K1 KCNQ2, FluxOR thallium flux fluorescence; stronger effect = higher value; 0.54% of 310,000 active; AID 2239;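 active = fluorescence ratio B-score at least 3 SD of library B-scores, with initial fluorescence B-score within 3 of them, cut at about 5.3 in these data; same plate scores as AID 2156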;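 note: B-score of peak minus minimum over baseline fluorescence ratio after K+ and Tl+ stimulus; positive B-score means potentiation of KCNQ2 with more thallium influx and brighter signal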
# Active calls of the source: *; i = inactive; · = no result shown. Most compounds without a hit are left out; they make up all but 1.6% or so of the library.
SMILES,KCNQ2 block,KCNQ2 pot
CCCCn1c(=N)n(CC(=O)c2ccco2)c2ccccc21,i,2.24
O=C(NC(=S)N1CCc2ccccc21)C1CCC1,i,0.25
CCn1c(=O)c(C(=O)NCc2ccccc2)c(O)c2ccccc21,i,·
COc1cccc(N2[C@@H](CC(C)=O)c3ccccc3S2(=O)=O)c1,i,·
CC1=C(C)C(OCCBr)N(c2cc(O)c(Cl)cc2F)C1=O (centres undefined),i,0.44
N#CCCN/N=C(/Cc1nc2ccccc2[nH]1)c1cccc(Cl)c1,-5.98*,-5.98
COC(=O)c1cccc(C#CC(NP(=O)(c2ccccc2)c2ccccc2)c2ccccc2)c1 (centres undefined),-6.33*,-6.33
CC1=NN(C(N)=S)C(=O)C1N=Nc1ccccc1Cl (centres undefined),i,·
COc1cccc(NC(=O)n2nc(N)cc2-c2ccc(Cl)cc2)c1,-5.71*,-5.71
COc1ccc(OC)c2c(N3CC(C)OC(C)C3)cc(C(F)(F)F)nc12 (centres undefined),i,0.8
C=C(C)CNC(=S)N/N=C\c1ccc2c(c1)OCO2,i,2.59
O=C(Cn1c2ccccc2c(=O)c2ccccc21)N/N=C/c1cc([N+](=O)[O-])ccc1N1CCCCCC1,i,·
CC(C)CCSc1nc(N2CCOCC2)c2c(c1C#N)CC(C)(C)OC2,-6.54*,-6.54
CC(c1ccccc1C(O)c1ccccc1)N(C)C (centres undefined),i,0.59
COc1cc2c(cc1OC)C(C)N(C(=O)c1cccs1)CC2 (centres undefined),i,·
Cc1ccc(-c2cc(C(=O)Nc3nccs3)c3ccccc3n2)o1,-5.71*,-5.71
CCC1CCCCN1C(=O)COc1c(Br)cc(Br)c2cccnc12 (centres undefined),-7.77*,-7.77
NC(=O)CNC(=O)c1ccc(Cl)cc1,i,·
S=c1[nH]c2ccc(Cl)cc2s1,i,20.9*
COc1ccc(C2CNC(=O)C2)cc1OC1CCCC1 (centres undefined),i,0.02
N#Cc1cc([N+](=O)[O-])c(-n2nnc3ccccc32)c([N+](=O)[O-])c1,-5.73*,-5.73
Cc1ccc(OCC(=O)NC2CCSc3ccccc32)cc1 (centres undefined),-5.94*,-5.94
COc1ccc(O[C@H]2C=C[C@@H](c3ccccc3)O[C@@H]2CO/N=C(\C)CCN2CCc3nc(-c4ccccc4)c(-c4ccccc4)cc3C2)cc1,i,7.48*
Cc1cc(OC(C)C(=O)N(Cc2cccs2)C2CCS(=O)(=O)C2)ccc1Cl (centres undefined),i,·
Cc1ccc(C)n1-c1sc2c(c1C#N)CCCC2,-5.91*,-5.91
SMILES,KCNQ2 block,KCNQ2 pot
COc1ccc(Oc2cnc3ccccc3n2)cc1,-6.04*,-6.04
Cc1cccc(-c2cc(C(=O)N/N=C/c3cccnc3)c3ccccc3n2)c1,i,·
C/C(=N\Nc1nncc2ccccc12)c1ccc(O)cc1,i,0.41
O=C(NCC(c1ccc(F)cc1)N1CCOCC1)c1cc(F)c(F)c(F)c1F (centres undefined),i,·
CCN1CCN(C(=O)c2cnn3c(C(F)F)cc(-c4ccc(C)cc4)nc23)CC1,i,0.37
CN(c1ccccc1)S(=O)(=O)c1cccc(Cl)c1Cl,-5.61*,-5.61
Cc1cnc(C(=O)OC(C)C(=O)c2c(C)[nH]c3ccccc23)cn1 (centres undefined),i,0.08
CC(C)(C)C(=O)Nc1c2c(nn1-c1ccccc1)CSC2,-8.16*,-8.16
CC(/C=C/C(=O)c1ccc(C)cc1)=C\c1ccccc1,i,·
CC12CCC(c3c(C(=O)O)nn(-c4ccccc4)c31)C2(C)C (centres undefined),i,0.88
CCOc1ccc(CCNC(=O)COC(=O)c2nn(C)c(=O)c3ccccc23)cc1OCC,i,·
CCOC(=O)C1CCCN(C(=O)Nc2cccc(Cl)c2)C1 (centres undefined),i,0.71
COc1cc(NC(=O)c2ccnnc2)cc(C(=O)Nc2cccc(C(F)(F)F)c2)c1,-5.79*,-5.79
C=CCN=C1CC(C)(C)CC(=O)/C1=C(/O)CCC(=O)OC,i,·
CCC(C)(C)n1nnnc1C(c1cc2ccc(OC)cc2[nH]c1=O)N1CCc2ccccc21 (centres undefined),-6.11*,-6.11
CC(=O)c1cc2c(cc1NC(=O)c1ccc(Cl)cc1)OCCO2,i,0.02
COc1cccc(NC(=O)N(Cc2ccco2)C(C)c2cccs2)c1 (centres undefined),i,0.15
CCCCc1cc(C)c(S(=O)(=O)c2ccccc2C)c(=O)[nH]1,i,·
CCCCN1C(=O)N(c2ccc(Cl)cc2)C(C)(O)CC1(C)C (centres undefined),i,·
CC(Oc1ccc(F)cc1)C(=O)Nc1cc(S(=O)(=O)N2CCOCC2)ccc1N1CCCCC1 (centres undefined),-8.14*,-8.14
O=C(NC1CCCN(CCc2ccccc2)C1)C1CCCC1 (centres undefined),-6.77*,-6.77
CCOC(=O)N1CCN(C(=O)CSc2nnc(COc3ccccc3)o2)CC1,i,·
CCCn1c(=O)c(C(=O)NCCc2ccc(Cl)cc2)c(O)c2ccccc21,-5.56*,-5.56
CCOc1ccc(N2C(=O)CC(NC3CCN(C(=O)c4ccc(F)cc4)CC3)C2=O)cc1 (centres undefined),i,·
Cc1nn(-c2ccccc2)nc1C(=O)NNC(=O)c1ccc(C(F)(F)F)cc1,i,0.69
SMILES,KCNQ2 block,KCNQ2 pot
COc1ccc(CCCC(=O)NCCc2ccccc2)c(C)c1,i,·
CCN(CC)c1ccc(/C=N/N2CCN(Cc3ccccc3Cl)CC2)c(O)c1,i,·
Cc1cccc(NC(=S)NC(=O)c2cccs2)n1,i,1.52
COc1ccc(CC(=O)Nc2cc(NC(=O)Cc3ccc(OC)c(OC)c3)cc(C(=O)O)c2)cc1OC,i,·
Cc1csc2nc(CNC(=O)c3cccc(C(F)(F)F)c3)cn12,-6.17*,-6.17
CC(C)(C)c1csc(N/N=C/c2cccnc2)n1,i,1.5
Cc1ccc(-c2nc(CSCC(=O)NCCN3CCN(Cc4ccccc4)CC3)c(C)o2)cc1,i,·
COc1ccc(N2CCOCC2)c(NC(=O)COc2cccc(C)c2C)c1,i,·
COc1ccc(NC(=O)CC2C(=O)N(Cc3ccccc3)C(=S)N2CCN2CCOCC2)cc1 (centres undefined),i,·
Cc1cccc(-n2nc3c(c2NC(=O)CCCl)CSC3)c1,i,·
Cc1ccc(-c2nc(CS(=O)CC(=O)NCCN(CC(C)C)CC(C)C)c(C)o2)cc1 (centres undefined),i,·
S=c1[nH]cc(-c2ccccc2)n1-c1cccc(Cl)c1,i,0.73
CN1CCN(c2ccc(Cl)cc2NC(=O)c2cccc(S(=O)(=O)N(C)C)c2)CC1,i,·
Cc1ccc(-c2cc3nc4c(c(=O)n3[nH]2)CCCC4)cc1,i,·
O=C(NNC(=O)c1ccc2ncccc2c1)c1ccc(Cl)cc1,i,8.05*
C[C@@H](C(=O)NCc1ccccn1)[C@H]1C[C@]1(C)[C@H](NC(=O)OCc1ccccc1)c1ccccc1,-6.68*,-6.68
COc1ccc(Cn2c(/C=C/c3ccccc3)nc3ccccc32)cc1,i,·
CCN(CC)CCOc1ccc(/C(=C(\Cl)c2ccccc2)c2ccccc2)cc1,-7.56*,-7.56
